Laboratory results: PMC5540273 (PLoS ONE, 2017)

Columns and labels:
Settings in all cases: concentration: 1 μM, replicates: in singlicate; n = 1
PIK4CB = tested on: T1, PIK4CB
T1 construct: gene PI4KB

PIKFYVE = tested on: PIKFYVE
PIM1 = tested on: PIM1
PIM2 = tested on: PIM2
PIM3 = tested on: PIM3
PIP5K1A = tested on: PIP5K1A
PIP5K1C = tested on: PIP5K1C
PIP5K2B = tested on: PIP5K2B
PIP5K2C = tested on: T2, PIP5K2C
T2 construct: gene PIP4K2C

PKAC-alpha = tested on: T3, PKAC-alpha
T3 construct: gene PRKACA
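Further: KINOMEscan kinase panel screen.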

Compound	%Inh (PIK4CB) [%]	%Inh (PIKFYVE) [%]	%Inh (PIM1) [%]	%Inh (PIM2) [%]	%Inh (PIM3) [%]	%Inh (PIP5K1A) [%]	%Inh (PIP5K1C) [%]	%Inh (PIP5K2B) [%]	%Inh (PIP5K2C) [%]	%Inh (PKAC-alpha) [%]
Cc1ccc(-c2nc(Nc3ccncc3)c3ccccc3n2)s1 [GSK189015]	5	63	17	0	12	0	22	14	1	21
Nc1nccc(-c2c(-c3ccc(F)cc3)ncn2C2CCN(Cc3ccccc3)CC2)n1 [SB-219980]	25	6	0	0	0	0	15	0	82	2
COc1ccc(CSc2nnc(-c3ccc4ncsc4c3)o2)cc1C(F)(F)F	0	0	1	0	10	0	11	17	11	0
Cc1cccc2c(-c3ccncn3)c(-c3ccc(F)cc3)nn12 [GW515532]	0	22	20	0	0	4	31	0	0	7
CNc1cc(-c2ccc3c(N)n[nH]c3c2)nc(N)n1 [GSK2224810]	11	0	15	0	0	18	45	5	27	8
CNC(=O)c1ccc(C)c(-n2c(C)cc(OCc3ccc(F)cc3F)c(Br)c2=O)c1	0	40	0	0	0	0	1	0	0	0
Cc1nccc(-c2c(-c3ccc(F)cc3)ncn2CCCN2CCOCC2)n1.Cl [SB-282975]	42	0	0	13	0	0	22	0	18	24
COc1ccc(Nc2nccc(N3CCC(NC(=O)c4cc5ccccc5s4)C3)n2)cc1 (stereo not shown) [GSK1379738]	19	0	25	0	21	0	40	13	47	0
COc1ccc(Nc2nccc(N3CCC(NC(=O)C(C)c4ccc(Cl)cc4)CC3)n2)cc1 (stereo not shown) [GSK1379812]	11	0	0	0	2	0	29	63	9	17
CNc1nc(-c2ccc3c(N)n[nH]c3c2)cc(N2C[C@@H](C(=O)NC3CCCCC3)OC[C@H]2C)n1 [GSK2375584]	0	0	11	0	0	34	54	21	27	5
Cn1cnc2c(N)ncnc21 [SKF-97623]	10	44	5	0	0	30	0	14	33	0
CSc1ccc(-c2nc3n(c2-c2ccncc2)CCC3)cc1 [SKF-105561]	24	11	0	0	1	37	0	21	0	5
CS(=O)(=O)CCNCc1nc(-c2ccc3ncnc(Nc4ccc(OCc5ccccc5)c(Cl)c4)c3c2)cs1.Cl [GW582764]	0	25	14	0	0	47	52	10	56	0
Cl.Cl.Cl.N#Cc1ccc(CCNc2nccc(-c3cccc(CN4CCNCC4)c3)n2)cc1 [GSK2137462]	26	0	20	0	13	0	0	0	11	13
COc1ccc(Nc2nccc(N3CCC(NC(=O)C(C)c4ccc(Cl)cc4)C3)n2)cc1 (stereo not shown) [GSK1379735]	0	0	0	0	35	8	52	18	25	0
CC(C)c1ccc(O)cc1Nc1ccnc2ccc(C(F)(F)F)cc12 [GW482059]	45	1	19	0	0	0	0	7	0	0
O=C(Nc1n[nH]c2nc(-c3ccco3)c(Br)cc12)C1CCN(Cc2ccccc2)C1.O=C(O)[C@H](O)[C@@H](O)C(=O)O (stereo not shown) [SB-742034]	14	7	9	5	28	0	0	0	0	10

Compound	%Inh (PIK4CB) [%]	%Inh (PIKFYVE) [%]	%Inh (PIM1) [%]	%Inh (PIM2) [%]	%Inh (PIM3) [%]	%Inh (PIP5K1A) [%]	%Inh (PIP5K1C) [%]	%Inh (PIP5K2B) [%]	%Inh (PIP5K2C) [%]	%Inh (PKAC-alpha) [%]
COC(=O)C(NC(=O)NC1CCN(c2ccnc(Nc3ccc(F)cc3)n2)C1)c1ccccc1 (stereo not shown) [GSK1379712]	16	28	0	0	0	9	41	17	29	0
COc1ccc(CSc2nnc(-c3ccc4nccn4c3)o2)cc1C(F)(F)F	0	0	6	9	0	2	0	43	0	10
COC(=O)c1cccc(NC(=O)NC2CCN(c3ccnc(Nc4ccc(OC)cc4)n3)C2)c1 (stereo not shown) [GSK1379746]	21	41	0	0	0	17	10	19	48	0
O=c1cc(N2CCOCC2)nc2n(Cc3cccc(Cl)c3Cl)c3ccccc3n12 [GSK2299009]	0	0	0	0	0	0	17	0	0	0
Nc1cccc(-c2ccc3c(N)n[nH]c3c2)n1 [GSK2192730]	30	0	26	0	13	39	0	4	0	0
O=C1NC(=O)C(c2ccc(Cl)cc2)=C1Nc1ccc(O)cc1 [SB-340867]	13	9	0	3	0	0	40	0	0	0
COc1ccc(-c2coc3ccc(-c4nnc(C)o4)cc23)cc1	0	0	10	21	15	13	14	9	10	3
Fc1ccc(-c2nc[nH]c2-c2ccncc2)cc1 [SB-217360]	0	32	19	0	11	19	0	0	2	25
NS(=O)(=O)c1cccc(N/C=C2\C(=O)Nc3ccc(S(=O)(=O)Cc4c(Cl)cccc4Cl)cc32)c1 [GSK398099]	87	0	0	0	0	0	0	0	1	0
Fc1ccc(-c2nc3n(c2-c2ccncc2)CCS3)cc1 [GI98581]	0	0	0	0	0	33	47	0	12	33
COc1ccc(Nc2nccc(-c3ccc(NC(=O)c4cc5cc(F)ccc5[nH]4)cc3)n2)cc1 [GSK1229496]	0	0	0	0	0	37	54	17	41	0
CCCCc1nn2ncccc2c1-c1ccnc(NC2CC2)n1 [GW684374]	35	0	0	0	0	0	36	0	75	0
CC(=O)c1c(C)c2cnc(Nc3ccc(N4CCNCC4)cn3)nc2n(C2CCCC2)c1=O	0	39	0	0	0	0	0	0	14	0
O=C(Nc1n[nH]c2nc(-c3cccs3)c(Br)cc12)C1CCCC1 [SB-743341]	33	9	0	0	0	0	23	3	0	0
Cn1cncc1-c1cc2c(Nc3ccc(OCc4ccccc4)cc3)ncnc2cn1 [GW281179]	0	18	0	0	0	0	23	0	26	0
CNCc1ccc2nc(NC(=O)c3ccc(C(C)(C)C)cc3)cn2c1	19	0	0	9	23	0	17	11	30	0
COc1cccc(NC(=O)Nc2ccc(C)c(-c3ccc(C(=O)Nc4ccncc4)cc3)c2)c1 [GSK1398474]	0	0	15	0	22	0	0	0	0	17
